Results published in PubChem BioAssay (NCI).
Compounds without any hit were thinned out: in the full panel of roughly 79,000, 15% have a hit. No stated cut-off is given here; in the data, active means growth inhibition above about 70%; inactive means the rest. Where a SMILES comes first, the peptide text is derived from it.

Key:
[1] = NCI Yeast Anticancer Drug Screen. Data for the rad50 strain (AID 155);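 further: 0% = growth of vehicle-only cultures of the same strain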; conditions: S. cerevisiae rad50 strain growth inhibition; at 50.0 µM; hits give high values
Summary of the method: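 Vehicle-treated cultures provide the reference for the growth inhibition reported for compound-exposed, repair-deficient yeast.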

[2] = NCI Yeast Anticancer Drug Screen. Data for the mec2-1 strain (AID 157); conditions: S. cerevisiae mec2-1 strain, at 50.0 µM, hits give high values
Summary of the method: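 Cells of the genetically defined mec2-1 yeast strain are incubated with test compound. Inhibition of growth is calculated against vehicle-treated controls.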

[3] = NCI Yeast Anticancer Drug Screen. Data for the sgs1 mgt1 strain (AID 161);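 further: 0% = growth of cultures given vehicle only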; conditions: S. cerevisiae sgs1 mgt1 strain, at 50.0 µM, hits give high values
Summary of the method: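 Mutant yeast exposed to compound; growth scored against vehicle-only wells.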

[4] = NCI Yeast Anticancer Drug Screen. Data for the cln2 rad14 strain (AID 165);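 further: 0% = growth equal to vehicle treated cultures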; conditions: S. cerevisiae cln2 rad14 strain, at 50.0 µM, hits give high values
Summary of the method: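 The screen exposed genetically defined yeast (cln2 rad14) to test compounds and scored growth inhibition relative to vehicle-treated controls.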

[5] = NCI Yeast Anticancer Drug Screen. Data for the bub3 strain (AID 167); conditions: S. cerevisiae bub3 mutant strain, at 50.0 µM, hits give high values
Summary of the method: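 Mutant yeast screening strain plus compound; vehicle-treated cultures serve as the 0% inhibition reference.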

[6] = NCI Yeast Anticancer Drug Screen. Data for the mlh1 rad18 strain (AID 175); conditions: S. cerevisiae mlh1 rad18 strain growth inhibition; at 50.0 µM; hits give high values
Summary of the method: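 Compound-treated yeast growth, normalised to vehicle controls. Strain bears defined DNA repair mutations.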

Measured: growth inhibition

CC12CCC3c4ccc(OC(=O)C56C=CC(=O)C5C5C=CC6CC5)cc4CCC3C1CCC2=O (stereo unspecified)
inactive: [1] 11.6% | [2] -16.8% | [3] -2.2% | [4] 16.1% | [5] -4.05% | [6] 0.05%

NCCCCN(CCCN)Cc1ccccc1
inactive: [1] -4.8% | [2] -1.25% | [3] -17.1% | [4] 11.6% | [5] -4% | [6] -58.9%

Cc1c(C)c(C)c(Br)c(C)c1C
inactive: [1] -6.7% | [2] -5.05% | [3] -14% | [4] -17.6% | [5] 1.15% | [6] 0.65%

CSc1ccc(C2OC(=O)c3ccccc32)c2ccccc12 (stereo unspecified)
inactive: [1] 20.4% | [2] -11.6% | [3] 21.2% | [4] 8.25% | [5] -14.8% | [6] 5.1%

CC1=NC(=O)CNN1C1=NNC2(C(=O)N1)c1ccccc1-c1ccccc12
inactive: [1] -11.1% | [2] -7.3% | [3] -15.2% | [4] 0.85% | [5] -7.3% | [6] -25.1%

OC(Cc1cccnc1)(c1ccccc1)c1cccc2ccccc12 (stereo unspecified)
inactive: [1] 12.3% | [2] 13.8% | [3] -2.3% | [4] 7.45% | [5] 10.5% | [6] 13.9%

Cc1[nH]c2ccccc2c1C1=CC(=O)N(c2ccccc2)C1=O
inactive: [1] -24.1% | [2] -23.6% | [3] 9.3% | [4] 21.4% | [5] -4.7% | [6] -7.9%

COc1cccc(C(=O)C(O)c2cccc(OC)c2OC)c1OC (stereo unspecified)
inactive: [1] 0.6% | [2] -5.45% | [3] 8.2% | [4] 0.15% | [5] -10.6% | [6] -42%

CN(CCOc1ccccc1)Cc1ccccc1
inactive: [1] 33.1% | [2] 7.15% | [3] 50.7% | [4] 31.3% | [5] 40.1% | [6] 34.4%

CCC(C)(C#N)OC(C)=O (stereo unspecified)
inactive: [1] -3.75% | [2] -26.6% | [3] -8.4% | [4] -6.85% | [5] 4.6% | [6] 8.45%

CC(C)CC(NC(=O)C(NC(=O)C(N)C(C)O)C(C)C)C(=O)O (stereo not drawn) (H-Thr-Val-Leu-OH; configuration not given here)
inactive: [1] 5.9% | [2] 3.1% | [3] 3.5% | [4] 5.95% | [5] 4.75% | [6] -1.5%

CC(C)C1CC(C(C)C)C(O)C(C(C)C)C1 (stereo unspecified)
inactive: [1] 11.8% | [2] 1.55% | [3] 6.6% | [4] -5.9% | [5] 5.45% | [6] 15.7%

c1cnn([B-]2(n3cccn3)n3ccc[n+]3[B-](n3cccn3)(n3cccn3)n3ccc[n+]32)c1
inactive: [1] 0.85% | [2] -11.6% | [3] 9.2% | [4] -8.85% | [5] 14.1% | [6] -4.05%

C/C=C/C=N/N(C(=O)c1cc([N+](=O)[O-])cc([N+](=O)[O-])c1)C1=NC(c2ccccc2)C(c2ccccc2)=NN1 (stereo unspecified)
inactive: [1] 41.9% | [2] 24.4% | [3] 13% | [4] 41.1% | [5] 15.3% | [6] 26.3%

COC1=CCC2=C(CCO2)C1
inactive: [1] 5.3% | [2] 0.35% | [3] -6.9% | [4] -18.5% | [5] -7.1% | [6] 1.1%

CC(C)c1ccc2c(c1)C=C1OC(=O)[C@]3(C)CCC[C@@]2(C)C13 (stereo partly specified)
inactive: [1] 35.1% | [2] 21.9% | [3] 54.2% | [4] 40% | [5] 26.4% | [6] 17.1%

CS(=O)(=O)OCC(=O)NCCCCNC(=O)COS(C)(=O)=O
inactive: [1] -12.4% | [2] 2.7% | [3] 4.55% | [4] -29.5% | [5] 7.45% | [6] 10.3%

O=C1CCSSCCC(=O)Nc2ccccc2N1
inactive: [1] -36.4% | [2] -42.5% | [3] -14.8% | [4] -9.55% | [5] -18.1% | [6] -15.6%

COC(=O)CCN(CCC(=O)OC)C1CC1
inactive: [1] -23.4% | [2] -14.3% | [3] -13.4% | [4] 19.6% | [5] 3.75% | [6] -20.4%

Cc1cc(-n2nnc(C(=O)O)c2-c2ccccc2)c2ccc(Cl)cc2n1
inactive: [1] -19.1% | [2] -4.35% | [3] -12.1% | [4] -35% | [5] -8.9% | [6] 4.1%

COC(=O)C(=O)C(C(=O)C(=O)Nc1ccc([N+](=O)[O-])cc1)c1nc2ccccc2[nH]c1=O (stereo unspecified)
inactive: [1] 10.1% | [2] -5.95% | [3] 19.5% | [4] 15.4% | [5] 11.7% | [6] 29.5%

COc1ccc(Sc2cccc(Cl)c2)c(C(=O)O)c1
inactive: [1] -21.8% | [2] -18.4% | [3] -27.2% | [4] 3.8% | [5] -0.55% | [6] 6.5%

O=Cc1c[nH]c2ccccc2c1=O
inactive: [1] 17.1% | [2] 0.9% | [3] 1.05% | [4] 3.55% | [5] 30.4% | [6] 10.9%

CCC(=O)c1cc2c(cc1O)CC(C(=O)CC)c1ccccc1-2 (stereo unspecified)
inactive: [1] 13.3% | [2] 6.55% | [3] 17% | [4] -2.55% | [5] 11.2% | [6] 12.4%

O=C1/C(=C/c2ccc(Cl)cc2)Oc2ccccc21
inactive: [1] -31.4% | [2] -7.05% | [3] -18.9% | [4] 1.4% | [5] -8.1% | [6] -19.6%

CC(C)=NNC(=O)c1ccc(Cl)cc1
inactive: [1] -19.1% | [2] -25.1% | [3] -18.2% | [4] 17.1% | [5] -7.85% | [6] -32.1%

CCOC(=O)C1=C(C(C)=O)C(c2ccccc2[N+](=O)[O-])C(C(C)=O)=C(C(=O)OCC)N1
inactive: [1] -7.35% | [2] 10.4% | [3] -9.2% | [4] -6.85% | [5] -9% | [6] 9.25%

CCCn1c(C)nc2cc(C)cc(N)c21
inactive: [1] 19.2% | [2] 20.4% | [3] 11% | [4] -17.4% | [5] -1.15% | [6] 1.7%

C#CC(C)(O)CCCCCC (stereo unspecified)
inactive: [1] 3.7% | [2] 16.4% | [3] 12% | [4] -4.05% | [5] 35% | [6] -7.1%

COC(=O)c1cccnc1C#N
inactive: [1] 2.2% | [2] -0.95% | [3] 2.9% | [4] -5.95% | [5] 0.55% | [6] 0.4%

NC(C(=O)O)c1ccc(F)cc1 (stereo unspecified)
inactive: [1] -9.1% | [2] -1.4% | [3] 28.7% | [4] -10% | [5] 2.4% | [6] 37.5%

CC(=Nc1ccc(C)cc1N)c1c(O)cc(C)oc1=O
inactive: [1] -8.75% | [2] -7.5% | [3] -11.4% | [4] -32.6% | [5] 1.3% | [6] -5.85%

CC(O)C(O)C(O)C1OC1=O (stereo unspecified)
inactive: [1] 0.95% | [2] -9.8% | [3] 0.75% | [4] -43% | [5] -8.9% | [6] -1.05%

Cc1nc2c(N3CCOCC3)ncnc2o1
inactive: [1] 5.15% | [2] -1.05% | [3] -5.5% | [4] -27.4% | [5] -15.3% | [6] 7.75%

CCOC(=O)OC1CCC2(C)C(=CCC3C2CCC2(C)C(C(C)CCCC(C)C)CCC32)C1 (stereo unspecified)
inactive: [1] -3.95% | [2] -19.1% | [3] 0.6% | [4] 9.5% | [5] 4.25% | [6] -4.3%

COCCCCCC(=O)OC
inactive: [1] 5.05% | [2] 17.1% | [3] 6.4% | [4] 4.5% | [5] -7% | [6] 0.5%

CC1=CC(C)(C)NC(=S)N1C1CCCCC1
inactive: [1] 9.75% | [2] -6.85% | [3] 6.3% | [4] -5% | [5] 6.55% | [6] 14.6%

Nc1ncnc2c1ncn2CCOCC(O)CO (stereo unspecified)
inactive: [1] -0.75% | [2] -4.3% | [3] -5.95% | [4] -15.4% | [5] -7.7% | [6] -19.9%

COc1cc(CN2CCCCC2)cc2cc(C(=O)O)c(=O)oc12
inactive: [1] 8.75% | [2] 7.55% | [3] -34.9% | [4] -1.15% | [5] -15.3% | [6] -11.9%

CNc1n[nH]c(-c2ccccc2)n1
inactive: [1] 4.85% | [2] -17.5% | [3] 11.8% | [4] 11.9% | [5] 1.15% | [6] 1.8%

O=C(NC1CCCCC1)C1C2CC3OC(=O)C1C3C2 (stereo unspecified)
inactive: [1] -10.8% | [2] -19.2% | [3] 37.1% | [4] -27.6% | [5] 20.5% | [6] -10.1%
